Among the data in the supplement of paper PMC6555819 are PBM binding z-score values, retold here.

Common to all, as to assay: PBM binding z-score (relative to random genomic background probes); higher = stronger binding; sequences stand for … in GC…GCGATTGACAGCGTAGAATGAAGG
For assay [1], the system named is FXR:RXRa (NR concentration 270 nM, RXRa partner concentration 90 nM). The essentials: (§1)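 Custom Agilent 4×180K protein-binding microarrays carried double-stranded probes. Their 34-nt variable regions held direct-repeat seeds, single-nucleotide variants, half-site ablations and random human genomic background sequences. Arrays were incubated 1 h with ligand-free nuclear receptor dimers in PBS pH 7.4, 2% milk, 0.02% Triton X-100, 1 mM DTT, 0.2 mg/mL BSA and 0.4 mg/ml salmon testes DNA. Antibodies against each partner (one per run) detected binding, and scanned fluorescence was regression-normalized. Binding z-scores use random background probes as reference.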

For assay [2], the system named is LXRa:RXRa (NR concentration 270 nM, RXRa partner concentration 90 nM). The essentials:
as §1

The subject of assay [3] is LXRa homodimer (NR concentration 270 nM). The method in brief: as §1
In assay [4] the test system is LXRb:RXRa (NR concentration 270 nM, RXRa partner concentration 90 nM). The essentials: as §1
The subject of assay [5] is LXRb homodimer (NR concentration 270 nM). The method in brief:
as §1

The test system of assay [6] is PPARa:RXRa (NR concentration 270 nM, RXRa partner concentration 90 nM). The essentials: as §1
The test system of assay [7] is PPARg:RXRa (NR concentration 180 nM, RXRa partner concentration 90 nM). The essentials: as §1
The test system of assay [8] is PPARg:RXRa 270nM:90nM, anti-RXR (NR concentration 270 nM, RXRa partner concentration 90 nM). The method in brief:
as §1

For assay [9], the system named is PPARg:RXRa 30nM:10nM, anti-RXR (NR concentration 30 nM, RXRa partner concentration 10 nM). The method in brief:
as §1

The subject of assay [10] is PPARg:RXRa 90nM:30nM, anti-RXR (NR concentration 90 nM, RXRa partner concentration 30 nM). The method in brief:
as §1

Assay [11] deals with PPARg:RXRa DBDmut IVT, anti-RXR (DBD mutation: RXRa K156A/R161A, NR concentration 270 nM, RXRa partner concentration 90 nM). The method in brief:
as §1

Assay [12] relates to PPARg:RXRa IVT, anti-PPARg (NR concentration 270 nM, RXRa partner concentration 90 nM). The method in brief:
as §1

In assay [13] the test system is PPARg DBDmut:RXRa IVT, anti-PPARg (DBD mutation: PPARg1 K132A/R137A, NR concentration 270 nM, RXRa partner concentration 90 nM). The method in brief:
as §1

Assay [14] relates to PPARg DBDmut IVT, anti-PPARg (DBD mutation: PPARg1 K132A/R137A, NR concentration 270 nM). The essentials:
as §1

In assay [15] the test system is PPARg homodimer (NR concentration 180 nM). The essentials: as §1
For assay [16], the system named is PXR:RXRa (NR concentration 270 nM, RXRa partner concentration 90 nM). The essentials: as §1
Assay [17] deals with PXR homodimer (NR concentration 270 nM). The essentials:
as §1

The test system of assay [18] is RARa:RXR (NR concentration 270 nM, RXRa partner concentration 90 nM). The essentials:
as §1

Assay [19] deals with RARa homodimer (NR concentration 270 nM). The method in brief: as §1
The test system of assay [20] is RARb:RXRa (NR concentration 270 nM, RXRa partner concentration 90 nM). The essentials: as §1

As to TCTCGGAGGACACGACAGGTCAGAGCTCGACATC, the PBM binding z-score in assay [1] is 1.13; in [2] it was 1.51; in assay [3], 0.823; in assay [4], 0.827; in assay [5] it was -0.505; in assay [6], 1.4. The PBM binding z-score in [7] is 0.559; in [8] it was 1.1; in assay [9] it was 2.11; in assay [10], 1.5; in [11], 0.919; in assay [12], 0.745. Further, the PBM binding z-score is 0.0844 in assay [13]; -0.496 in [14]; 0.53 in [15]; 1.27 in assay [16]; -0.142 in [17]; 1.6 in assay [18]. Further, the PBM binding z-score in assay [19] amounted to 0.0819; in [20], 2.62.

In the case of CAAACTAGGTCACGAAAGGTCTAAGTCGAATGAC, the PBM binding z-score in assay [1] came out at 4.46; in assay [2], 4.6; in [3] it was 0.351; in assay [4], 3.17; in assay [5], 0.461; in assay [6], 5.52. Further, the PBM binding z-score in assay [7] amounted to 9.08; in assay [8], 7.4; in assay [9], 5.87; in [10], 7.6; in [11], 8.65; in assay [12], 9.08. Also, the PBM binding z-score in assay [13] came to 1.37; in assay [14] it was 1.82; in assay [15] it was 2.76; in [16] it was 3.68; in assay [17], 0.0383; in [18], 3.59. Also, the PBM binding z-score in assay [19] was determined as 0.679; in assay [20], 4.39.

As for GCGACTGGGGCATCCGCAGGTTACCATAACTTAA, the PBM binding z-score in [1] was -0.134; in assay [2], -0.356; in assay [3], -0.324; in [4], 0.722; in [5], -0.515; in assay [6], 1.06. In addition, the PBM binding z-score in [7] was 0.756; in assay [8] it was 0.848; in [9], -0.543; in assay [10], 0.0228; in [11] it was 3.8; in assay [12], 3.27. The PBM binding z-score is -1.11 in assay [13]; -0.898 in assay [14]; -0.268 in [15]; 0.263 in assay [16]; -0.637 in assay [17]; 0.49 in [18]. The PBM binding z-score in assay [19] is -1; in assay [20] it was 0.89.

As for TCTATTAGTTGATTAGGTCAACCGAAACAGCGGA, the PBM binding z-score in assay [1] came out at 1.7; in [2], 2; in assay [3], 1.49; in [4], 2.02; in assay [5] it was 1.35; in assay [6], 2.94. The PBM binding z-score in assay [7] amounted to 1.16; in assay [8], 3.19; in [9], 3.91; in assay [10] it was 3.59; in [11], 2.89; in [12] it was 3.1. For the same sequence, the PBM binding z-score in assay [13] is 1.43; in assay [14] it was 1.8; in assay [15], 2.28; in assay [16], 2.03; in [17], 0.923; in assay [18], 2.56. For the same sequence, the PBM binding z-score is 1.9 in [19] and 2.73 in assay [20].

Turning to TGAATGAGGTTATAAAATCAGGGAACGTTGCAAA, the PBM binding z-score in assay [1] was 0.804; in assay [2], 0.908; in [3], -0.31; in [4], 1.02; in [5], 0.05; in assay [6] it was 2.15. Further, the PBM binding z-score amounted to 0.802 in assay [7]; 1.19 in [8]; 0.684 in [9]; 1.09 in [10]; 0.257 in assay [11]; 1.47 in [12]. In addition, the PBM binding z-score in assay [13] was 1.21; in [14] it was 0.504; in [15] it was 0.289; in assay [16], 0.62; in assay [17], -0.104; in assay [18], 0.96. Besides, the PBM binding z-score is -0.0179 in assay [19] and 0.918 in assay [20].

Take TCATATAGGTACACAGGTGAAAGTCCGTAAGTTA: the PBM binding z-score in [1] came out at 0.94; in assay [2], 1.1; in [3], 0.566; in assay [4], 1.09; in [5], 0.0342; in assay [6], 1.94. Also, the PBM binding z-score is 2.32 in assay [7]; 3.69 in [8]; 4.18 in assay [9]; 4.15 in [10]; 3.06 in assay [11]; 2.34 in [12]. Besides, the PBM binding z-score stood at 0.518 in assay [13]; 0.496 in assay [14]; 1.23 in assay [15]; 1 in assay [16]; 0.981 in [17]; 0.908 in assay [18]. The results for the PBM binding z-score in assay [19] and in assay [20] were 1.26 and 0.943, respectively.
